The whole screen tested about 350,000 compounds, of which about 2,100 (0.6%) were called active. Many of the other results were omitted from the sample, so actives are more common in it than they were. A number with no mark means an inactive call.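 The calls were made as follows: active = inhibition of the ligand-induced calcium signal above about 50% at the single tested concentration (limit read from the data); inactive = the rest.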
Test: antagonists of CRF-BP/CRF-R2 complex, primary screen, cell-based, HEK293, calcium dye fluorescence, uHTS (AID 588475)
Settings: CRF-induced calcium fluorescence, at 11.8 µM, hits give high values

Structure (SMILES)	inhibition
Cc1ccc(/C=N/NC(=S)NC2CCCCC2)o1	-28.4%
O=C(CCC(=O)c1ccccc1)NCc1cccc(C(F)(F)F)c1	-4.39%
CCOC(=O)N1CCN(C(=O)Cn2cnc3ccccc3c2=O)CC1	72.2% (active)
COc1ccc(S(=O)(=O)N2CCOCC2)cc1NC(=O)CC1CC2CCC1C2 (stereo not given)	80.4% (active)
CCN(C(=O)CSc1ncnc2c1cnn2-c1ccccc1)C1CCS(=O)(=O)C1 (stereo not given)	4.09%
Cc1cc(=O)n2nc(N3CCC(C(=O)Nc4c(F)c(F)c(F)c(F)c4F)CC3)sc2n1	88.8% (active)
CC(C)(C)NC(=O)CN1CCC(NC(=O)C23CC4CC(CC(C4)C2)C3)CC1	-2.97%
Cc1cccc(N(C(=O)c2sc(C)nc2C)C(C(=O)NCC2CCCO2)c2ccccc2)c1 (stereo not given)	54.8% (active)
CN(C)CCCN(Cc1cc2cc3c(cc2[nH]c1=O)OCCO3)C(=O)NC1CCCCC1	-6.7%
Cc1nc(C)c(C(=O)N(c2ccc(C)c(C)c2)C(C(=O)NCc2ccco2)c2ccccc2)s1 (stereo not given)	-3.65%
CCn1cc(/C=C(\NC(=O)c2cc(OC)c(OC)c(OC)c2)C(=O)N2CCN(C)CC2)c2ccccc21	-8.31%
COc1ccc(C2C(C#N)=C(N)Oc3n[nH]c(C)c32)cc1CN1CCN(c2ccc(F)cc2)CC1 (stereo not given)	3.36%
CC(=O)c1cccc(-n2nnnc2SCC(=O)NNC(=O)C2CCCCC2)c1	12.7%
COc1ccc(/C=C2\SC(=S)N(CCC(=O)N3CCOCC3)C2=O)cc1OC	-7.34%
COC(=O)c1ccccc1NS(=O)(=O)c1ccc2[nH]c(=O)[nH]c2c1	17.7%
COC(=O)c1ccc(CN2C(=O)NC(c3ccccc3)(c3ccccc3)C2=O)o1	0.1%
CCOc1ccc(NC(=O)Nc2cc(C)ccc2OC)cc1	54.1% (active)
CCOCC(=O)Nc1ncc(S(=O)(=O)c2ccc([N+](=O)[O-])cc2)s1	-6.17%
CCCN1C2=C(C(=O)CCC2)C(c2ccc(O)c(Br)c2)C2=C1CCCC2=O	-18.3%
O=C(CNCc1ccc(F)cc1)Nc1ccccc1-c1ccccc1	-15%
COc1cc(OC)cc(C(=O)Nc2ncc3c(n2)CC(C)(C)CC3=O)c1	20%
Cc1ccc(CNC(=O)c2cc(-c3ccccc3C)n(CC3CC(c4cccc([N+](=O)[O-])c4)=NO3)n2)cc1 (stereo not given)	78.1% (active)
Cc1cccc(CS(=O)(=O)c2ncc(Cl)c(C(=O)Nc3ccc(F)cc3)n2)c1	52.3% (active)

Structure (SMILES)	inhibition
O=C(Cn1cnc([N+](=O)[O-])n1)NCCc1ccccc1	67.5% (active)
O=C(O)c1ccc(/C=N/NC(=S)NCc2ccccc2)cc1	3.62%
Cc1ccccc1-n1c(SCC(=O)Nc2cccc3ccccc23)nc(O)cc1=O	-4.41%
COc1cccc(CNC(=O)CCC2CCCN(C(=O)c3ccoc3C)C2)c1 (stereo not given)	-2.45%
CN(C(=O)c1cccc(NC(=O)Cc2ccc([N+](=O)[O-])cc2)c1)C1CCC1	10.4%
COc1cc(/C=C(/NC(=O)c2ccc(Cl)cc2Cl)C(=O)O)cc(OC)c1OC	-5.5%
COc1ccc(OC)c(CNC(=O)Cn2nc(C)c3c(C)n(-c4ccc(C)cc4)nc3c2=O)c1	9.58%
CN(CCC(=O)Nc1cc(S(=O)(=O)N(C)C)ccc1Cl)CC(=O)Nc1ccc(F)cc1	-7.88%
CCOc1cccc(=O)c2c(C)n(CC3CCCO3)c(C)c12 (stereo not given)	-12.3%
COc1ccccc1-n1c(C)nc2cc(C(=O)NCc3ccc4c(c3)OCO4)ccc21	20.9%
O=C(CN1C(=O)CC(c2ccccc2)=Nc2ccccc21)NC1CCCCC1	3.75%
CCc1nnc(NC(=O)CSc2nnnn2-c2cccc(C(C)=O)c2)s1	54.4% (active)
CCCCn1c(N)c(N(CCC(C)C)C(=O)COC(=O)c2ccc(CC)cc2)c(=O)[nH]c1=O	-14.7%
CCCCn1c(N)c(N(CC(C)C)C(=O)CN(C)S(=O)(=O)c2ccc(F)cc2)c(=O)[nH]c1=O	-2.99%
CN(C)/C(=N\OC(=O)c1ccccc1)c1nonc1N	28.8%
Cc1cccc(N2CCN(C(=O)c3cnn4c(C(F)F)cc(-c5ccccc5)nc34)CC2)c1C	-11.8%
O=C(OC1CCCCC1=O)c1cccc(S(=O)(=O)NCc2ccccc2)c1 (stereo not given)	12.8%
CN(CCO)c1ccc(/C=N/Nc2nncc3ccccc23)cc1	13.7%
CCc1ccc(N2CC(C(=O)N3CCCCCC3)CC2=O)cc1 (stereo not given)	-21.4%
O=C(Nc1ccccc1N1CCOCC1)c1ccncc1	4.16%
CCC(C)C(NC(=O)C1CCC(=O)N1C(=O)OCc1ccccc1)C(=O)NC(C(=O)N1CCCC1C(N)=O)C(C)CC (stereo not given)	2.28%
O=C(CCC(=O)OCC(F)(F)C(F)F)NCc1ccccc1	108% (active)
Cc1nc(N)c(Br)c(C)c1Br	-2.67%

Structure (SMILES)	inhibition
COc1ccc(/C=C/C(=O)Nc2c(C)nn(C)c2C)cc1COc1ccc(Br)cc1	60.5% (active)
c1ccc(C(=NNc2nc3ccccc3s2)c2ccccn2)cc1	-36.8%
COc1ccccc1C(=O)Nc1ccc(C)c(S(=O)(=O)N2CCCCC2)c1	-0.27%
O=C1c2ccccc2-c2ncnc3c(N4CCOCC4)cc(N4CCOCC4)c1c23	54% (active)
Cc1cccc(OCCC(=O)Nc2cc(S(=O)(=O)N3CCCCC3)ccc2N2CCOCC2)c1	-1.67%
CC(O)c1ccc(OCCN(C)c2ccccn2)cc1 (stereo not given)	-5.71%
CC(C)(C)c1ccc(/C=C2\SC(=O)N=C2N)cc1	9.93%
CCc1nc2ccccc2n(CCOCCOCCn2c(=O)c(CC)nc3ccccc32)c1=O	-9.64%
c1ccc(CCN2CN=C(Nc3nc4ccccc4o3)NC2)cc1	13.5%
CCS(=O)(=O)C1=NSC2=NC(=O)/C(=C\c3ccc(OS(=O)(=O)c4ccccc4)cc3)C(=N)N21	0.32%
COc1ccccc1C(=O)Nc1ccccc1C(=O)Nc1ccccc1	6.12%
CC(CO)(CO)NC(=O)c1ccc(=O)[nH]n1	2.66%
O=C(CN1CCOC1=O)N1CCCC(Nc2ccc(F)c(F)c2)C1 (stereo not given)	0.32%
CCOC(=O)C(C)N(c1ccccc1Cl)S(C)(=O)=O (stereo not given)	-3.83%
O=S(=O)(Nc1ccccc1N1CCOCC1)c1ccc(Cl)s1	-0.68%
CN(C)CCN(C(=O)CN1C(=O)c2ccccc2C1=O)c1nc2cc3c(cc2s1)OCCO3	85.2% (active)
COCC(C)n1c(SCc2ccc(C(=O)OC)o2)nc2ccccc2c1=O (stereo not given)	51.9% (active)
CCOC(=O)c1cc2occc2n1CC(=O)NC1CCC(C)CC1 (stereo not given)	4.37%
CCc1nn(CCCC(=O)NCc2ccc(C)cc2)c(=O)c2cc3occc3n12	-4.08%
Cc1ccc2nc(N3C(=O)C(O)=C(C(=O)c4ccco4)C3c3cccc(O)c3)sc2c1 (stereo not given)	51.9% (active)
O=C(CCS(=O)(=O)c1ccc(Br)cc1)NCCc1ccc(Cl)cc1	-3.71%
COc1ccccc1C(=O)N1CCN=C1SCc1cccnc1	11.4%
O=C(c1ccc(-n2cnnn2)cc1)N1CCN(C(c2ccccc2)c2ccccc2)CC1	14.7%

Structure (SMILES)	inhibition
Cc1cc(C)c(C#N)c(SCS(=O)c2ccc(C(C)(C)C)cc2)n1 (stereo not given)	1.43%
Cc1nn(-c2ccc([N+](=O)[O-])cc2)c(N)c1-c1ccccc1	51.6% (active)
COc1ccc(NC(=O)CSc2nnnn2-c2cccc(OC)c2)cc1	8.16%
CCOP(=O)(OCC)C(Nc1cccc(C)c1)c1ccc(F)cc1 (stereo not given)	-6.82%
CCc1ccc(S(=O)(=O)NCC(O)COc2ccc(OC)cc2)cc1 (stereo not given)	-4.68%
Cc1ccc(NC(=O)c2oc3ccccc3c2C)c([N+](=O)[O-])c1	-13.1%
Cc1nn(-c2ccccc2)c(Cl)c1/C=N/NC(=O)c1nn(C)cc1[N+](=O)[O-]	15.5%
[O-][N+]12CCCCC1CCCC2CO (stereo not given)	8.6%
CC1CCN(C(=O)/C(=C\c2ccccc2)NC(=O)c2ccccc2)CC1	8.16%
C/C(CC(=O)Nc1cccc(C(F)(F)F)c1)=N\NC(=O)C(=O)NCC(C)C	-3.29%
O=C(c1[nH]ncc1-c1ccc(Cl)cc1)C1CO1 (stereo not given)	98.5% (active)
CCCn1nc(Oc2nc(NC(C)C)nc(N(C)C)n2)ccc1=O	2.18%
CC(C)[C@H](NC(=O)N1CCn2c1nc1ccccc12)C(=O)NCCc1ccccc1	2.7%
COC(=O)C(CC(=O)Nc1cc(C)ccc1C)Nc1ccccc1OC (stereo not given)	70.2% (active)
O=C(NC(=S)Nc1ccccc1N1CCCCC1)c1ccc(F)cc1	-90.3%
CCn1c(SCC(=O)NC2CC2)nnc1-c1ccccn1	2.34%
Cc1ccc(CNC(=O)CCNC(=O)Cn2ccc3ccccc3c2=O)cc1	87.1% (active)
O=C(O)c1cc([N+](=O)[O-])c(Nc2cccc3ccccc23)c([N+](=O)[O-])c1	42.1%
CCc1nnc(NC(=O)CSc2nc(SC)ns2)s1	-5.79%
CC(C)NC(=O)CSc1ccccc1C(=O)NCc1ccc2c(c1)OCO2	17%
COc1ccccc1N(C)C(=O)c1cc(S(=O)(=O)N2CCc3ccccc32)cn1C	-4.87%

Source: PubChem BioAssay AID588475 (Sanford-Burnham Center for Chemical Genomics, 2011)
